Screening results (PubChem)
HttQ103 aggreg = reduces HttQ103-GFP aggregates in PC12 cells | PC12 HttQ103-GFP aggregates, Acumen cytometry, 40 h | Potency, µM (series often up to 46.1 µM), for inactives: top-dose activity change, negative = inhibition, actives largely listed as inhibitors | 1.1% of 220,000 active; further: on the % scale 0 is the no-effect control and ±100 the full control effect; nearly all actives have a fitted effect of over 60% in size
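Aggregates are detected as GFP objects 1–25 µm with signal 6 STDEV over background in lysates of induced PC12 cells. These carry Huntingtin exon 1 with 103 glutamines fused to GFP under an ecdysone promoter; compounds titrated.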
HTT ATP protect = cytoprotection in Huntington HTT-Q103 PC12 cell model; PC12 HTT-Q103 induced, cytoprotection, ATP luminescence, 40 h; 0.14% of 230,000 active; AID 1471; Potency, µM (series often up to 56.4 µM), for inactives: cytoprotection (ATP increase), hits mostly activators; further: % of control where 0% means no effect; nearly all actives have a fitted effect of over 45% in size
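Huntington model: PC12 line, ecdysone-inducible HTTQ103 exon1–GFP, tebufenozide 100 nM. Test articles in a dose series. Endpoint luminescence from cellular ATP.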
HPGD inh = HPGD (human) dehydrogenase inhibition | P15428 | purified HPGD, NADH fluorescence kinetic, PGE2 substrate | Potency, µM, for the others: at the top dose activity change, negative = inhibition, hits mostly inhibitors | 4.3% of 150,000 active; active means well fitted inhibition curve with a large enough effect, not every such curve was filed as active; inconclusive means small, poorly fitted or top-dose-only effect, or another doubt; inactive means no such curve, though single readings can be large or run the other way; further: on the % scale 0 is the no-effect control and ±100 the full control effect
Target sequence (P15428 whole entry, looked up): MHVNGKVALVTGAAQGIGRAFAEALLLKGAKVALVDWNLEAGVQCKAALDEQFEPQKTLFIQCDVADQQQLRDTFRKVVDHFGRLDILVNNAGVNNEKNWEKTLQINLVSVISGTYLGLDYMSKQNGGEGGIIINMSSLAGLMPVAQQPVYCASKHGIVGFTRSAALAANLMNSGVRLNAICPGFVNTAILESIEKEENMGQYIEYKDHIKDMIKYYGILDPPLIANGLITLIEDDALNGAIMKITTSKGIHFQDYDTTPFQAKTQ
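NADH formation kinetics: reaction with 30 uM PGE2 and 1 mM NAD+ (final), 20 nM enzyme, Tris-HCl pH 8 with Tween 20, after 15 min compound preincubation at room temperature. Fluorescence change, last versus first of five reads.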
ALDH1A1 block = inhibitors of human aldehyde dehydrogenase 1A1; 7.3% of 220,000 active; Purified ALDH1A1, NADH fluorescence, propionaldehyde substrate; AID 1030; Potency, µM (titrated, usually from 75.3 µM), without a hit: at the top dose activity, negative = inhibition, usual class: inhibitors; P00352; active means well fitted inhibition curve with a large enough effect, not every such curve was filed as active; inconclusive means small, poorly fitted or top-dose-only effect, or another doubt; inactive means no such curve, though single readings can be large or run the other way;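 further: plate controls were no enzyme wells and a reference inhibitor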
Target sequence (P00352 whole entry, looked up): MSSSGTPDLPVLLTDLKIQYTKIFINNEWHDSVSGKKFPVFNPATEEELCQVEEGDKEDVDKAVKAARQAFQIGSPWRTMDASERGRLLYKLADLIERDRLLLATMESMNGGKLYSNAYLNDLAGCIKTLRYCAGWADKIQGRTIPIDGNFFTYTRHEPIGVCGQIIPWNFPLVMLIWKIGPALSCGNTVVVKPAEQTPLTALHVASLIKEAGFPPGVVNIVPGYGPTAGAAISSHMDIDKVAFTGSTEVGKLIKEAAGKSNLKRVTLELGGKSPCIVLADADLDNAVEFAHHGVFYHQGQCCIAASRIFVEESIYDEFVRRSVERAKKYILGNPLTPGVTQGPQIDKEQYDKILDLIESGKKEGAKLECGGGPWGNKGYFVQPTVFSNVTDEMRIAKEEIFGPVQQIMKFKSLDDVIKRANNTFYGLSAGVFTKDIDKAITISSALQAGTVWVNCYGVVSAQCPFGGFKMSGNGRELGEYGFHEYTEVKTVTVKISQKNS
LMNA splice mod = changes lamin A minigene splicing in HeLa cells. HeLa LMNA splicing GFP/RFP minigene ratio, 48 h. Potency, µM (series often up to 46.1 µM), without a hit: at the highest dose ratio change, negative = inhibition, actives largely listed as inhibitors. 0.01% of 200,000 active; active means well fitted inhibition curve with a large enough effect in the signal ratio, with a control signal flat, not every such curve was filed as active; inconclusive means small, poorly fitted or top-dose-only effect, or effect the other way, or a change in a side signal; the % refers to the signal ratio; further: on the % scale 0 is the no-effect control and ±100 the full control effect
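S3 HeLa cells stably expressing lamin A-EGFP splicing minigene plus DsRed2, 600 cells/well, 48 h compound exposure at 37C. Laser-scanning cytometry; analysed as GFP (500-530 nm)/RFP (575-640 nm) total intensity ratio; 0.5% DMSO vehicle.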
Starred values were filed as active, the others as inactive; u = inconclusive; x = not tested or not shown; [ ] = another dose, or the depositor's remark. A selection: hits, their analogues and other compounds. The true share with any hit is near 8.8%. Unless noted, the call rests on the fitted dose curve; in most records, active means well fitted curve in the direction sought with a large enough effect; inconclusive means small, poorly fitted or top-dose-only effect, or another doubt; inactive means no such curve, though single readings can be large; an effect the other way counts as inactive or inconclusive. Potency means the concentration at half of the fitted maximal effect.

SMILES	HttQ103 aggreg	HTT ATP protect	HPGD inh	ALDH1A1 block	LMNA splice mod
O=C(CCl)Nc1cccc(-c2cnc3ccccc3n2)c1	25.1µM*	-68.9%	-15.1%	0.891µM*	u
O=C(NN=C1CCCC1)c1[nH]c2ccc(Cl)cc2c1-c1ccccc1	-24.8%[9.22 µM]	-77.3%[10 µM]	x	11.2µM*	x
Nc1nc(SCC(=O)N2CCCc3ccccc32)[nH]c(=O)c1-c1ccccc1	u	-5.6%[0.074 µM]	-16.3%	22.4µM*	-7.0%
COc1cccc(Nc2ncc3nc(CCc4ccccc4)c(=O)n(C)c3n2)c1	x	-13.9%	x	u	16.2%
Cn1cccc1Cc1nnc(SCC(=O)N2CCCc3ccccc32)n1-c1ccc(F)cc1	u	13.5%	-2.9%	u	-6.1%
COc1ccc2c(c1)O[C@@H](c1cccc(C(F)(F)F)c1)[C@H](OC(=O)NS(=O)(=O)c1ccc(C)cc1)C2=O	x	-69.0%	-2.5%	15.7%	x
CCc1ccc(NC(=O)/C(C#N)=C/c2cn(CC(=O)O)c3ccccc23)cc1	19.7%[9.22 µM]	10.7%[10 µM]	x	2.3%	x
C=CC1=C2C=C(C3CC3)N(CCOC)C=C2C(=O)C(C)(OC(=O)c2ccco2)C1=O (stereo not given)	x	5.1%[10 µM]	-8.6%	2.5%[13.5 µM]	-5.9%[9.22 µM]
O=C(CN1C(=O)COc2ccccc21)N(Cc1ccccc1)Cc1ccccn1	11.7%[9.22 µM]	-2.4%[10 µM]	-12.3%	u	2.8%
CCOCCCNC(=O)C(c1ccccc1)N(Cc1ccc2c(c1)OCO2)C(=O)c1ccccc1O (stereo not given)	-0.9%	-21.4%	x	10µM*	x
Cc1ccc(/C=C/C(=O)N2CCCC(C(N)=O)C2)o1 (stereo not given)	-10.3%[9.22 µM]	-4.5%[10 µM]	x	14.1µM*	x
Cc1nn(Cc2c(Cl)cccc2Cl)c(C)c1NC(=O)CCCn1nc(C)c([N+](=O)[O-])c1C	11.3%	18.0%[10 µM]	-11.7%	3.55µM*	-3.7%
CCCCOc1ccc(C(=O)Nc2nnc3n2CCS3)cc1	x	x	x	x	9.9%[46 µM]
CC1CCCN(S(=O)(=O)c2cc3c(cc2Cl)NC(=O)CO3)C1 (stereo not given)	x	x	x	x	1.7%[46 µM]
CC(=O)c1cccc(NC(=S)NC(=O)c2ccc(Cl)cc2)c1	-12.2%	-14.0%[10 µM]	-20.6%	25.1µM*	u
COC(=O)c1ccc(NC(=O)CSc2ccccc2)cc1	15.4%	11.6%[10 µM]	-12.7%	5.0%	10.4%
CC(=O)c1ccc(S(=O)(=O)Nc2cccc(-c3ccc(N4CCCC4)nn3)c2)cc1	x	x	x	x	-13.1%[46 µM]
Cc1ccc(S(=O)(=O)/N=C2/NC(=O)/C(=C/c3ccccc3)S2)cc1	u	-28.5%	x	u	x
Cc1nc(-c2ccccc2)sc1-c1n[nH]c(=S)n1C	11.6%	-18.9%	-28.2%	25.1µM*	3.3%
COc1ccc(/C=N/n2cnn(Cc3ccccc3Cl)c2=S)cc1	0.5%	-11.4%[10 µM]	x	10µM*	-5.9%[46 µM]
O=C(C[n+]1cc(-c2ccccc2)n2c1CCC2)c1cccs1	14.3%	0.4%[10 µM]	x	4.4%	-26.6%[46 µM]
COc1ccc(-c2cn3c(n2)sc2cc(C(=O)Nc4c(C)cccc4C)ccc23)cc1	x	x	x	x	-0.2%[46 µM]
CCOC(=O)c1ccc(NC(=O)CSc2nnnn2C2CCCCC2)cc1	-7.5%	-0.2%[1.9 µM]	0.4%	11.3%	-2.3%
COc1cc(C(C)=O)ccc1OCC(O)CN1CCN(S(=O)(=O)c2ccccc2)CC1 (stereo not given)	5.6%	-4.9%	-8.9%	28.2µM*	2.7%
COc1ccc(NC(=S)NCc2ccco2)cc1	-24.1%	-8.9%	-28.4%	-0.7%	10.7%
SMILES	HttQ103 aggreg	HTT ATP protect	HPGD inh	ALDH1A1 block	LMNA splice mod
CCn1c(=O)cc(SCC(=O)NCc2ccc(C)o2)c2ccccc21	-2.7%	-50.8%	28.2µM*	-7.6%	-14.1%
O=C(CSc1nnc(Nc2ccccc2)s1)Nc1cccc(S(=O)(=O)N2CCCCC2)c1	4.0%	-33.6%[10 µM]	-15.8%	-6.0%	u
COCCn1c(N)c(C(=O)NS(=O)(=O)c2ccc(C)cc2)c(=O)[nH]c1=O	16.7%	-30.2%[10 µM]	x	15.8µM*	x
CCc1cc(C(=O)c2ccc(OC)cc2)c(N)s1	0.112µM*	x	x	x	x
CC(C)(C)c1ccccc1OCCOCCNCc1ccccc1	17.8µM*	21.4%[10 µM]	-3.4%	u	u
CCOc1ccc(C(=O)NCCc2ccc3c(c2)OCCO3)cc1	5.01µM*	x	x	11.7%	x
COC(=O)Nc1ccc(S(=O)(=O)N2CCCC(C(=O)N3CC(C)OC(C)C3)C2)cc1 (stereo not given)	-13.8%[9.22 µM]	-3.5%[10 µM]	x	-0.5%	x
Cc1ccsc1C(=O)OCC(=O)N1CCN(C(=O)c2ccco2)CC1	10.9%	24.8%[10 µM]	x	-14.3%	-23.7%[46 µM]
Cc1cc(C)c(S(C)(=O)=O)c(Oc2ccccc2C)n1	7.4%	-4.0%	28.2µM*	10.0%	5.3%
COc1ccc(CNC(=O)Cn2ncc3c([nH]c4ccccc43)c2=O)cc1	x	x	x	x	11.7%[46 µM]
Cc1ccc(S(=O)(=O)/N=C2/C=C(Sc3ncn[nH]3)C(=O)c3ccccc32)cc1	3.16µM*	-81.2%[10 µM]	0.891µM*	12.6µM*	u
CC(=O)Nc1sc2c(c1C#N)CCCCC2	u	-3.9%[10 µM]	-12.1%	u	-15.2%
CCOC(=O)NCCOC(=O)Nc1ccc(Cl)cc1	-12.2%	-18.6%	x	5.1%	6.9%[46 µM]
COc1ccc(OC)c(CNC(=O)c2c(C)oc3ncn(CC(C)C)c(=O)c23)c1	x	x	x	x	-5.7%[46 µM]
CN(C)S(=O)(=O)N(CC(=O)Nc1ccc2ccccc2c1)c1ccccc1	u	5.62µM*	-19.4%	-1.5%	-15.9%
Cc1nc(N2CCCC2)c2c(C(=O)Nc3cccc(Cl)c3C)c(C)oc2n1	x	x	x	x	-10.5%[46 µM]
CCOc1cccc2cc(C(=O)N3CCN(C/C=C/c4ccccc4)CC3)c(=O)oc12	-9.3%	19.2%[10 µM]	-21.3%	14.1µM*	-12.3%
CC1=C(C(=O)Nc2ccc(C)cc2C)C(c2cccs2)NC(=S)N1 (stereo not given)	u	-6.7%[10 µM]	-7.4%	u	-16.4%
N#CCSc1nnc(Nc2ccccc2)s1	11.1%	4.1%	28.2µM*	u	0.3%
Cc1cc(-c2ccc(N=Nc3ccc4c(S(=O)(=O)O)cc(S(=O)(=O)O)c(N)c4c3O)c(C)c2)ccc1N=Nc1ccc2c(S(=O)(=O)O)cc(S(=O)(=O)O)c(N)c2c1O	-8.0%	26.3%	5.01µM*	u	x
O=C(N/N=C/c1ccccc1OC(=O)c1ccc2c(c1)OCO2)c1cccc(F)c1	2.51µM*	-88.3%[10 µM]	-1.7%	1.4%	u
O=C1ON=C(c2ccccc2)/C1=C/c1cccnc1	25.6%	27.5%[10 µM]	x	-3.0%	10.4%[46 µM]
COc1ccc(N2C(=O)C3CCCN3C2c2ccc(C)cc2)cc1 (stereo not given)	2.7%	-10.4%	0.4%	20µM*	-1.5%
Cn1cc(-c2cc3n(n2)CCC(=O)N3CC(=O)NCc2ccccc2)c2ccccc21	x	x	x	x	6.7%[46 µM]
CC(C)c1nn2c(=O)cc(COC(=O)c3ccc(NC(=O)c4cccs4)cc3)nc2s1	x	x	x	x	-7.2%[46 µM]
Cc1ccc[n+](CC(=O)Nc2c(Cl)cc(Cl)cc2Cl)c1	u	-55.7%[10 µM]	x	-5.8%	6.5%[46 µM]
